Results taken from PubChem BioAssay (EPA / NIEHS).
More than one record can exist for a structure, and the calls need not agree. The source made the active and inactive calls. The calls were made as follows: active = hit-call score of the fitted dose curve at least 0.9, where 1 is the maximum; inactive = score below 0.9.

Test system: not listed separately
Test: ATG_SREBP_CIS: Attagene CIS-FACTORIAL HepG2 Assay for human Sterol Regulatory Element Binding (SREBP) (AID 2282962)
Details: HepG2 Attagene cis-factorial SREBP reporter, mRNA; actives raise or lower the signal
Method in brief: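 Twenty-four hours after chemical dosing of transfected HepG2 cultures, reporter RNA was converted to cDNA, amplified, end-labelled with 6-FAM and resolved by capillary electrophoresis. Responses were fitted relative to DMSO.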

| SMILES | outcome | AC50 |
| --- | --- | --- |
| CCC(O)=C1C(=O)CC(C(=O)O)CC1=O (stereo not given) | inactive | – |
| COC(=O)c1cccc(C)c1S(=O)(=O)NC(=O)Nc1nc(OCC(F)(F)F)nc(N(C)C)n1 | inactive | – |
| N[C@@H](Cc1cc(I)c(Oc2ccc(O)c(I)c2)c(I)c1)C(=O)O | inactive | – |
| S=C([S-])NCCNC(=S)[S-].[Mn+2] | inactive | – |
| CCN(Cc1c(F)cccc1Cl)c1c([N+](=O)[O-])cc(C(F)(F)F)cc1[N+](=O)[O-] | inactive | – |
| CC(=O)[C@H]1CC[C@H]2[C@@H]3CCC4=CC(=O)CC[C@]4(C)[C@H]3CC[C@]12C | – | 33.4 µM (active) [middle of 4 runs] |
| S=C(S)NCCNC(=S)S.[Mn+2].[S-]C([S-])=NCCN=C([S-])[S-].[Zn+2] | inactive | – |
| C#CCOC(=O)[C@@H](C)Oc1ccc(Oc2ncc(Cl)cc2F)cc1 | inactive | – |
| c1ccc2[nH]c(-c3cscn3)nc2c1 | inactive | – |
| CN(C)C(=O)Nc1ccc(Cl)c(Cl)c1 | inactive | – |
| CCCN(CCC)c1c([N+](=O)[O-])cc(C(F)(F)F)c(N)c1[N+](=O)[O-] | inactive | – |
| COC(=O)c1ccccc1C(=O)O | inactive | – |
| CC1(C)C(C=C(Cl)Cl)C1C(=O)OCc1cccc(Oc2ccccc2)c1 (stereo not given) | inactive | – |
| C[C@]12CC[C@@H]3c4ccc(O)cc4C[C@@H](CCCCCCCCCS(=O)CCCC(F)(F)C(F)(F)F)[C@H]3[C@@H]1CC[C@@H]2O (stereo not given in full) | inactive | – |
| CCC(C)OC(=O)N1CCCCC1CCO (stereo not given) | inactive | – |
| COCCO | inactive | – |
| c1ccc(Nc2ccccc2)cc1 | inactive | – |
| O=C(c1ccccc1)C1CCCCC1 | inactive | – |
| COc1c(Cl)ccc(Cl)c1C(=O)O | inactive | – |
| O=C(c1ccc(O)cc1O)c1ccc(O)cc1O | inactive | – |
| CCOC(=O)c1ccc(O)cc1 | inactive | 43.7 µM (active) |
| O=C(O)C1(C(=O)Nc2ccc(Cl)cc2Cl)CC1 | inactive | – |
| CC(C)(C)[C@@H](O)[C@@H](Cc1ccc(Cl)cc1)n1cncn1 | inactive | – |
| CC(C)(c1ccc(O)cc1)c1ccc(O)cc1 | inactive | – |
| CCOC(=O)C(C)Oc1ccc(Oc2cnc3cc(Cl)ccc3n2)cc1 (stereo not given) | inactive | – |
| N#CSCSc1nc2ccccc2s1 | inactive | – |
| CC(=O)S[C@@H]1CC2=CC(=O)CC[C@]2(C)[C@H]2CC[C@@]3(C)[C@@H](CC[C@@]34CCC(=O)O4)[C@H]12 | inactive | 100 µM (active) |
| CC(C)CCCCCCc1ccc(O)cc1 | inactive | 20.2 µM (active) |
| CCOC(=O)NCCOc1ccc(Oc2ccccc2)cc1 | inactive | – |
| CCNc1nc(N)nc(Cl)n1 | inactive | – |

Molecular target: Signal transducer and activator of transcription 3 (Homo sapiens) (UniProt P40763)
Sequence (P40763 whole entry, looked up): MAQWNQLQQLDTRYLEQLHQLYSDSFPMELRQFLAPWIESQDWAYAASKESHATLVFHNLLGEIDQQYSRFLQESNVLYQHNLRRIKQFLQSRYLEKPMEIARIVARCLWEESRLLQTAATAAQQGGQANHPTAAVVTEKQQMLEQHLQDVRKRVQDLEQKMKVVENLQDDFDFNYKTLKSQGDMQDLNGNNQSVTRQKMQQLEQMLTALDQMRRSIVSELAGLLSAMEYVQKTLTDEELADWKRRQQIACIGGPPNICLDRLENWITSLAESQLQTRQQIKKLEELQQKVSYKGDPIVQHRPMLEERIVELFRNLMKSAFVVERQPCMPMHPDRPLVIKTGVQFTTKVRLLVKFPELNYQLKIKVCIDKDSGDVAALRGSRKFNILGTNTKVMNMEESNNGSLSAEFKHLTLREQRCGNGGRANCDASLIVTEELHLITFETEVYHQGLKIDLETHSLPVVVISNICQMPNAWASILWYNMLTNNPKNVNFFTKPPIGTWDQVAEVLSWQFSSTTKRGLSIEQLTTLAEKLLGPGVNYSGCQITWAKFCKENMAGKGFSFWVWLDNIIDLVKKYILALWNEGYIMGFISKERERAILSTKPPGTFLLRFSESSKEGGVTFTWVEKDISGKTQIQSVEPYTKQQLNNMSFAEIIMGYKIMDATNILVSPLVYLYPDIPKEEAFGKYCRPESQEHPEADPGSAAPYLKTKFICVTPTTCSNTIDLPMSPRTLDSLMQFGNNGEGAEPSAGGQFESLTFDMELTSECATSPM
Test: ATG_STAT3_CIS: Attagene CIS-FACTORIAL HepG2 Assay for human Signal Transducer and Activator of Transcription 3 (STAT3) (AID 2282963)
Details: HepG2, Attagene cis-factorial STAT3 reporter transcription; actives raise or lower the signal
Method in brief: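 Transcript-level reporter assay. HepG2 transient MRTU transfection, 24 h exposure, fluorescence detection after RT-PCR and CE; DMSO baseline.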

| SMILES | outcome | AC50 |
| --- | --- | --- |
| CCC(O)=C1C(=O)CC(C(=O)O)CC1=O (stereo not given) | inactive | – |
| N[C@@H](Cc1cc(I)c(Oc2ccc(O)c(I)c2)c(I)c1)C(=O)O | inactive | – |
| S=C([S-])NCCNC(=S)[S-].[Mn+2] | inactive | – |
| CCN(Cc1c(F)cccc1Cl)c1c([N+](=O)[O-])cc(C(F)(F)F)cc1[N+](=O)[O-] | inactive | – |
| CCCN(CCC)c1c([N+](=O)[O-])cc(C(F)(F)F)c(N)c1[N+](=O)[O-] | inactive | – |
| COC(=O)c1ccccc1C(=O)O | inactive | – |
| O=C(c1ccccc1)C1CCCCC1 | inactive | – |
| CC(C)(c1ccc(O)cc1)c1ccc(O)cc1 | inactive | 33.4 µM (active) |
| CCOC(=O)C(C)Oc1ccc(Oc2cnc3cc(Cl)ccc3n2)cc1 (stereo not given) | inactive | – |
| CC(=O)S[C@@H]1CC2=CC(=O)CC[C@]2(C)[C@H]2CC[C@@]3(C)[C@@H](CC[C@@]34CCC(=O)O4)[C@H]12 | inactive | 178 µM (active) |
| CCOC(=O)NCCOc1ccc(Oc2ccccc2)cc1 | inactive | – |
| CCNc1nc(N)nc(Cl)n1 | inactive | – |

Test system: not listed separately
Test: ATG_TA_CIS: Attagene CIS-FACTORIAL HepG2 Assay for human TA Basal Promoter (AID 2282964)
Details: HepG2 Attagene CIS-factorial TA basal promoter reporter; actives raise or lower the signal
Method in brief: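 Steps: transfect HepG2 with MRTUs; dose 24 h; isolate RNA, DNase-treat, reverse-transcribe; PCR and FAM-label reporter cDNA; digest with HpaI 2h at 37 C; run capillary electrophoresis. Activity fitted both directions against DMSO.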

| SMILES | outcome | AC50 |
| --- | --- | --- |
| CCC(O)=C1C(=O)CC(C(=O)O)CC1=O (stereo not given) | inactive | – |
| COC(=O)c1cccc(C)c1S(=O)(=O)NC(=O)Nc1nc(OCC(F)(F)F)nc(N(C)C)n1 | inactive | – |
| N[C@@H](Cc1cc(I)c(Oc2ccc(O)c(I)c2)c(I)c1)C(=O)O | inactive | – |
| S=C([S-])NCCNC(=S)[S-].[Mn+2] | inactive | – |
| CCN(Cc1c(F)cccc1Cl)c1c([N+](=O)[O-])cc(C(F)(F)F)cc1[N+](=O)[O-] | inactive | – |
| CC(=O)[C@H]1CC[C@H]2[C@@H]3CCC4=CC(=O)CC[C@]4(C)[C@H]3CC[C@]12C | inactive | – |
| S=C(S)NCCNC(=S)S.[Mn+2].[S-]C([S-])=NCCN=C([S-])[S-].[Zn+2] | inactive | – |
| C#CCOC(=O)[C@@H](C)Oc1ccc(Oc2ncc(Cl)cc2F)cc1 | inactive | – |
| c1ccc2[nH]c(-c3cscn3)nc2c1 | inactive | – |
| CN(C)C(=O)Nc1ccc(Cl)c(Cl)c1 | inactive | – |
| CCCN(CCC)c1c([N+](=O)[O-])cc(C(F)(F)F)c(N)c1[N+](=O)[O-] | inactive | – |
| COC(=O)c1ccccc1C(=O)O | inactive | – |
| CC1(C)C(C=C(Cl)Cl)C1C(=O)OCc1cccc(Oc2ccccc2)c1 (stereo not given) | inactive | – |
| C[C@]12CC[C@@H]3c4ccc(O)cc4C[C@@H](CCCCCCCCCS(=O)CCCC(F)(F)C(F)(F)F)[C@H]3[C@@H]1CC[C@@H]2O (stereo not given in full) | inactive | – |
| CCC(C)OC(=O)N1CCCCC1CCO (stereo not given) | inactive | – |
| COCCO | inactive | – |
| c1ccc(Nc2ccccc2)cc1 | inactive | – |
| O=C(c1ccccc1)C1CCCCC1 | inactive | – |
| COc1c(Cl)ccc(Cl)c1C(=O)O | inactive | – |
| O=C(c1ccc(O)cc1O)c1ccc(O)cc1O | inactive | – |
| CCOC(=O)c1ccc(O)cc1 | inactive | – |
| O=C(O)C1(C(=O)Nc2ccc(Cl)cc2Cl)CC1 | inactive | – |
| CC(C)(C)[C@@H](O)[C@@H](Cc1ccc(Cl)cc1)n1cncn1 | inactive | – |
| CC(C)(c1ccc(O)cc1)c1ccc(O)cc1 | inactive | 140 µM (active) [middle of 4 runs] |
| CCOC(=O)C(C)Oc1ccc(Oc2cnc3cc(Cl)ccc3n2)cc1 (stereo not given) | inactive | – |
| N#CSCSc1nc2ccccc2s1 | inactive | – |
| CC(=O)S[C@@H]1CC2=CC(=O)CC[C@]2(C)[C@H]2CC[C@@]3(C)[C@@H](CC[C@@]34CCC(=O)O4)[C@H]12 | inactive | 182 µM (active) |
| CC(C)CCCCCCc1ccc(O)cc1 | inactive | 20.3 µM (active) |
| CCOC(=O)NCCOc1ccc(Oc2ccccc2)cc1 | inactive | – |
| CCNc1nc(N)nc(Cl)n1 | inactive | – |
